Laboratory results: PubChem BioAssay AID1159580 (chemical genetic matrix, 2015)
Out of some 5,500 compounds screened, about 2,000 (36%) were called active. Not shown: some 18% with an inconclusive outcome. Rule as the data show it: active = normalized growth mostly below about 0.91 (no sharp cut-off); inconclusive = no clear call, values can overlap the other calls; inactive = mostly above about 0.92. Some of the results follow.

Experiment: chemical genetic growth profiling, strain panel (AID 1159580);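 also: tested at 20 µM; growth read once vehicle control cultures reached saturation at 30 °C; 1 = growth at the plate median or of vehicle wells; lower values mean less growth of the strain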
Conditions: growth OD

Measured: normalized growth

C[N+](C)(C)CC(O)CC(=O)O (stereo unspecified)
inactive: S. cerevisiae deletion strains, locus YKL009W, strain mrt4, hits give low values 1.03 | S. cerevisiae deletion strains, locus YKL068W, hits give low values 1 | S. cerevisiae deletion strains, locus YKL085W, strain MDH1 (second series), hits give low values 1.02 | S. cerevisiae deletion strains, locus YKL085W, strain MDH1, hits give low values 1.02 | S. cerevisiae deletion strains, locus YKL160W, strain elf1, hits give low values 0.982 | S. cerevisiae deletion strains, locus YKL190W, strain CNB1, hits give low values 1.01 | S. cerevisiae deletion strains, locus YKR001C, strain vps1, hits give low values 0.993 | S. cerevisiae deletion strains, locus YKR026C, strain gcn3, hits give low values 0.98 | S. cerevisiae deletion strains, locus YKR091W, strain srl3, hits give low values 0.977 | S. cerevisiae deletion strains, locus YLL001W, strain dnm1, hits give low values 0.975 | S. cerevisiae deletion strains, locus YLL026W, hits give low values 0.991 | S. cerevisiae deletion strains, locus YLL041C, strain sdh2, hits give low values 0.985 | S. cerevisiae deletion strains, locus YLR027C, strain aat2, hits give low values 0.982 | S. cerevisiae deletion strains, locus YLR039C, strain RIC1, hits give low values 1 | S. cerevisiae deletion strains, locus YLR058C, strain SHM2, hits give low values 1.01 | S. cerevisiae deletion strains, locus YLR102C, strain apc9, hits give low values 0.997 | S. cerevisiae deletion strains, locus YLR113W, strain HOG1, hits give low values 0.994 | S. cerevisiae deletion strains, locus YLR221C, strain rsa3, hits give low values 1.03 | S. cerevisiae deletion strains, locus YLR258W, strain gsy2, hits give low values 0.981 | S. cerevisiae deletion strains, locus YLR262C, strain YPT6 (second series), hits give low values 1.01 | S. cerevisiae deletion strains, locus YLR262C, strain YPT6, hits give low values 1.02 | S. cerevisiae deletion strains, locus YLR268W, strain sec22, hits give low values 0.992 | S. cerevisiae deletion strains, locus YLR320W, strain mms22, hits give low values 0.978 | S. cerevisiae deletion strains, locus YLR330W, strain CHS5, hits give low values 1.01 | S. cerevisiae deletion strains, locus YLR342W, strain FKS1 (second series), hits give low values 0.996 | S. cerevisiae deletion strains, locus YLR342W, strain FKS1, hits give low values 0.964 | S. cerevisiae deletion strains, locus YLR357W, strain rsc2, hits give low values 0.988 | S. cerevisiae deletion strains, locus YLR370C, strain arc18, hits give low values 0.973 | S. cerevisiae deletion strains, locus YLR371W, strain rom2, hits give low values 0.999 | S. cerevisiae deletion strains, locus YLR384C, strain iki3, hits give low values 0.967 | S. cerevisiae deletion strains, locus YLR418C, strain cdc73, hits give low values 0.993 | S. cerevisiae deletion strains, locus YML016C, strain PPZ1, hits give low values 1 | S. cerevisiae deletion strains, locus YML032C, strain rad52, hits give low values 1 | S. cerevisiae deletion strains, locus YML120C, strain ndi1, hits give low values 0.998 | S. cerevisiae deletion strains, locus YML124C, strain tub3, hits give low values 1 | S. cerevisiae deletion strains, locus YMR058W, strain fet3, hits give low values 0.991 | S. cerevisiae deletion strains, locus YMR078C, strain ctf18, hits give low values 0.998 | S. cerevisiae deletion strains, locus YMR125W, strain sto1, hits give low values 0.969 | S. cerevisiae deletion strains, locus YMR129W, hits give low values 0.991 | S. cerevisiae deletion strains, locus YMR205C, strain PFK2, hits give low values 0.989 | S. cerevisiae deletion strains, locus YMR223W, strain ubp8, hits give low values 1.01 | S. cerevisiae deletion strains, locus YMR231W, strain pep5, hits give low values 0.983 | S. cerevisiae deletion strains, locus YMR263W, strain SAP30, hits give low values 1.01 | S. cerevisiae deletion strains, locus YMR307W, strain GAS1, hits give low values 0.949 | S. cerevisiae deletion strains, locus YNL067W, strain RPL9B, hits give low values 1 | S. cerevisiae deletion strains, locus YNL071W, strain lat1, hits give low values 0.992 | S. cerevisiae deletion strains, locus YNL128W, strain TEP1, hits give low values 1.01 | S. cerevisiae deletion strains, locus YNL153C, strain GIM3, hits give low values 1.01 | S. cerevisiae deletion strains, locus YNL183C, strain NPR1, hits give low values 0.922 | S. cerevisiae deletion strains, locus YNL209W, strain ssb2, hits give low values 0.989 | S. cerevisiae deletion strains, locus YNL233W, strain BNI4, hits give low values 1 | S. cerevisiae deletion strains, locus YNL248C, strain rpa49, hits give low values 0.98 | S. cerevisiae deletion strains, locus YNL250W, strain rad50, hits give low values 0.995 | S. cerevisiae deletion strains, locus YNL271C, strain bni1, hits give low values 0.996 | S. cerevisiae deletion strains, locus YNL298W, strain CLA4, hits give low values 0.984 | S. cerevisiae deletion strains, locus YNL307C, strain MCK1, hits give low values 1.01 | S. cerevisiae deletion strains, locus YNL322C, strain KRE1 (second series), hits give low values 0.963 | S. cerevisiae deletion strains, locus YNL322C, strain KRE1, hits give low values 1 | S. cerevisiae deletion strains, locus YNR049C, strain mso1, hits give low values 0.981 | S. cerevisiae deletion strains, locus YNR052C, strain pop2, hits give low values 0.994 | S. cerevisiae deletion strains, locus YOL006C, strain TOP1, hits give low values 1.03 | S. cerevisiae deletion strains, locus YOL012C, strain htz1 0.718 | S. cerevisiae deletion strains, locus YOL147C, strain pex11, hits give low values 1.01 | S. cerevisiae deletion strains, locus YOR001W, strain rrp6, hits give low values 0.999 | S. cerevisiae deletion strains, locus YOR061W, strain CKA2, hits give low values 1.01 | S. cerevisiae deletion strains, locus YOR069W, strain VPS5, hits give low values 1 | S. cerevisiae deletion strains, locus YOR070C, strain gyp1, hits give low values 0.993 | S. cerevisiae deletion strains, locus YOR080W, strain dia2, hits give low values 0.987 | S. cerevisiae deletion strains, locus YOR083W, strain WHI5, hits give low values 0.989 | S. cerevisiae deletion strains, locus YOR106W, strain vam3, hits give low values 0.968 | S. cerevisiae deletion strains, locus YOR136W, strain idh2, hits give low values 0.991 | S. cerevisiae deletion strains, locus YOR144C, strain elg1, hits give low values 1 | S. cerevisiae deletion strains, locus YOR184W, strain ser1, hits give low values 1.01 | S. cerevisiae deletion strains, locus YOR231W, strain MKK1, hits give low values 0.989 | S. cerevisiae deletion strains, locus YOR265W, strain rbl2, hits give low values 0.996 | S. cerevisiae deletion strains, locus YOR270C, strain vph1, hits give low values 1.01 | S. cerevisiae deletion strains, locus YOR290C, strain snf2, hits give low values 0.977 | S. cerevisiae deletion strains, locus YOR316C, strain cot1, hits give low values 1 | S. cerevisiae deletion strains, locus YPL051W, strain arl3, hits give low values 0.982 | S. cerevisiae deletion strains, locus YPL055C, strain LGE1, hits give low values 1.04 | S. cerevisiae deletion strains, locus YPL078C, strain atp4, hits give low values 0.986 | S. cerevisiae deletion strains, locus YPL106C, strain sse1, hits give low values 0.978 | S. cerevisiae deletion strains, locus YPL240C, strain hsp82, hits give low values 1 | S. cerevisiae deletion strains, locus YPL241C, strain CIN2, hits give low values 1 | S. cerevisiae deletion strains, locus YPL256C, strain CLN2, hits give low values 0.983 | S. cerevisiae deletion strains, locus YPR119W, strain clb2, hits give low values 0.988 | S. cerevisiae deletion strains, locus YPR141C, strain kar3, hits give low values 0.995 | S. cerevisiae deletion strains, locus YPR163C, strain tif3, hits give low values 0.994 | S. cerevisiae deletion strains, locus YPR167C, strain met16, hits give low values 1 | S. cerevisiae deletion strains, strain wtn01, hits give low values 0.989 | S. cerevisiae strains, strain wild type, hits give low values 1.01
